# Assay outcomes from PubChem.
# Sampled rows, rich in hits. Any-hit rate of the full collection: about 5.2%.
# TrxR1 inh: blocks rat thioredoxin reductase 1; O89049; recombinant rTrxR1, NADPH fluorescence consumption, selenite substrate; Potency, µM (titrated, usually from 114 µM), without a hit: top-dose activity change, negative = inhibition, usual class: inhibitors; 1% of 390,000 active; AID 588453; note: nearly all actives have a fitted effect of over 65% in size
# Target sequence (O89049 whole entry, looked up): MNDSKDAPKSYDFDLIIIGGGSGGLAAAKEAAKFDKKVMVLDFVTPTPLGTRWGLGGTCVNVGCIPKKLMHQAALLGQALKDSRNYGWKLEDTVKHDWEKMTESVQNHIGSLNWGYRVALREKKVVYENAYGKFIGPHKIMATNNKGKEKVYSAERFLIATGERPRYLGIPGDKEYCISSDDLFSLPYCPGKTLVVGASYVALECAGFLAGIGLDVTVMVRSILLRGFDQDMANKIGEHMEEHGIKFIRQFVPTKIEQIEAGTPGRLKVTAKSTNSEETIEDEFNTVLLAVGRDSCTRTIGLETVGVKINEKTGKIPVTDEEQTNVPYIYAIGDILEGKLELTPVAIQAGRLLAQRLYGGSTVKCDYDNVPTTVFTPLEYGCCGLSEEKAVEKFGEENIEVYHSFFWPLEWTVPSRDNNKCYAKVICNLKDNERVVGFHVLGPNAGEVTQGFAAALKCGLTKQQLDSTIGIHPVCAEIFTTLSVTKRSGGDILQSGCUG
#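 Rat TrxR1 (90 nM in the dispensed reagent) was pre-reduced with 400 uM NADPH for 5 min at room temperature, then incubated with compound for 15 min. After 400 uM selenite was added, NADPH fluorescence (Ex 340/Em 450 nm) was followed for 8 min.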
# VDR inh: vitamin D3 receptor (human) inhibition | P11473 | VDR-SRC2-3 peptide fluorescence polarization, 2 h | Potency, µM, for the others: max response, negative = inhibition, hits mostly inhibitors | 0.93% of 400,000 active
#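 Fluorescence polarization assay of small-molecule disruption of VDR binding to coregulator peptide SRC2-3. Compounds and controls pin-transferred, then read after 2 h incubation at ambient room temperature.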
# PLK1 PBD block: PLK1 (human) polo-box domain binding inhibition | P53350 | Plk1 PBD binding of FITC phosphopeptide, fluorescence polarization | Potency, µM, for inactives: max response, negative = inhibition, most hits filed as inhibitors | 2.8% of 360,000 active; note: series mostly up to about 57 µM; nearly all actives have a fitted effect of over 65% in size
# IDH1 R132H inh: human IDH1 R132H inhibition; O75874; Potency, µM (doses to about 76.6 µM), for inactives: at the top dose activity change, negative = inhibition, hits mostly inhibitors; IDH1-R132H enzyme, NADPH consumption, diaphorase/resazurin fluorescence; 0.093% of 390,000 active; AID 602179; note: nearly all actives have a fitted effect of over 65% in size
#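 IDH1-R132H (0.5 ug/mL) preincubated 30 min with compound, then NADPH (0.016 mM) and alpha-KG (2 mM) added; 80 min at RT, pH 7.5. Remaining NADPH coupled via diaphorase/resazurin to fluorescence (540/590 nm); concentration-response curves normalized to no-enzyme control.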
# TrxR1 substrate: is turned over as a substrate by rat TrxR1. O89049. purified TrxR1 substrate turnover, NADPH consumption readout. Potency, µM (highest dose often 114 µM), without a hit: top-dose activity change, negative = substrate turnover. 0.01% of 390,000 active. AID 588456; note: nearly all actives have a fitted effect of over 50% in size
#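 Rat TrxR1, dispensed at 90 nM, was prereduced with 400 uM NADPH (final) for 5 min at ~22 deg C, then incubated with compound 15 min before 400 uM selenite. A first-read NADPH fluorescence drop versus no-compound background flagged substrates.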
# Sfp inh: blocks B. subtilis Sfp PPTase activity; Biochemical Sfp PPTase activity, qHTS; Potency, µM, inactives show largest response in the series, negative = inhibition, hits mostly inhibitors; 3.5% of 310,000 active; AID 1490;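 note: the enzyme is Sfp with the accession as filed and its product quenches rhodamine fluorescence; 0% = enzyme reaction without inhibitor and -100% = no enzyme wells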
#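 Fluorescence-quenching assay with 15 nM Sfp, 5 uM rhodamine-CoA and 12.5 uM BHQ-2-labelled ybbR peptide in pH 7.6 Hepes/MgCl2 buffer. Enzyme was pre-incubated with compound for 15 min at room temperature. Rate was taken from the 30-min fluorescence change (525/598 nm).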
# * marks the source's active call; other numbers are inactive results; u = inconclusive; x = not tested or not shown; [ ] = another dose, or the depositor's remark. Calls come from the whole dose curve; as a rule, active = well fitted curve in the direction sought with a large enough effect; inconclusive = small, poorly fitted or top-dose-only effect, or another doubt; inactive = no such curve, though single readings can be large; an effect the other way counts as inactive or inconclusive. Unless noted, % is set by controls: 0 for no effect and ±100 for the full control effect; potency is the fitted concentration of half-maximal effect.
SMILES,TrxR1 inh,VDR inh,PLK1 PBD block,IDH1 R132H inh,TrxR1 substrate,Sfp inh
Cc1cc2ccccc2nc1SCC(=O)NC1CCCCC1,5.9%,-3.0%,2.5%,-1.0%,1.3%,1.6%
COc1cccc(-c2nn(-c3ccccc3)cc2CN(C)C(C)c2ccncn2)c1 (stereo not drawn),10.9%[57.1 µM],-3.3%,2.8%,1.2%,6.9%[57.1 µM],-16.9%
c1ccc(Nc2nc(NCc3ccco3)nc3nccnc23)cc1,-8.6%,0.2%,x,x,-1.2%,x
Cc1cc(C(=O)N/N=C/c2cc(Br)c(Br)o2)n[nH]1,35.5µM*,u,-22.6%,6.0%,-1.2%,u
NNC(=O)c1nn(-c2ccc(Cl)cc2)cc1O,25.5%,u,16.8µM*,0.0%,30.6%,22.9%
Cc1cc(C(=O)c2cccs2)c(N)s1,-24.5%,u,23.8µM*,-4.9%,1.3%,50.1µM*
Cc1c(C(=O)N2CCC(C)CC2)c(S(=O)(=O)Nc2cccc(C(F)(F)F)c2)c(C)n1C,3.6%[57.1 µM],6.4%,x,15.1%,1.5%[57.1 µM],x
Nc1ccn([C@@H]2O[C@H](C(=O)Nc3ccc(Oc4ccccc4)nc3)[C@@H](O)[C@H]2O)c(=O)n1,x,x,-3.1%,x,x,x
Cc1nc(SCC(=O)c2ccccc2)n[nH]1,u,50.1µM*,26.7µM*,5.4%,-7.8%,56.2µM*
O=C(COC(=O)CSc1ccc([N+](=O)[O-])cc1)NC1CCCCCCC1,-20.9%,u,23.8µM*,2.2%,-15.2%,x
Cc1cccc(CN2CCN(CC(=O)O)C2=O)c1,19.7%,4.1%,-4.0%,6.8%,5.3%,89.1µM*
COc1ccc(CNCC(O)(c2ccc(Cl)cc2)c2ccc(Cl)cc2)cc1OC,-5.1%,8.8%,5.1%,-0.4%,-7.8%,44.7µM*
CCOC(=O)c1cnc(SCCc2ccccc2)nc1N,-13.4%,-3.8%,-8.1%,2.1%,-13.2%,7.1%
C=CCNC(=O)C1CC(=O)N(c2ccc(Br)cc2)C1 (stereo not drawn),13.0%[57.1 µM],6.2%,-1.2%,1.3%,14.0%,9.1%
COc1ccc(-c2cc(=S)ss2)cc1,x,39.8µM*,x,x,x,2.3%
Cc1nc2ccc(NC(=O)c3ccc4ccccc4n3)cc2s1,7.7%[57.1 µM],-9.1%,-3.1%,22.2%,-7.4%,7.6%
Cc1ccsc1C=Nc1ccc(O)cc1,56.2µM*,u,u,14.3%,u,u
CCOc1cccc(C=Nc2cc(C)cc(C)c2O)c1O,u,u,23.8µM*,-2.0%,-1.6%,-8.3%
CC(C)OC(=O)CSc1nnc(-c2ccc(C(C)(C)C)cc2)n1N,-22.0%,u,21.2µM*,0.7%,-7.1%,15.8µM*
O=C(CSc1cccc2cccnc12)OCC(=O)c1ccc(Br)cc1,12.1%,13.7%,-3.0%,1.5%,14.5%,-24.5%
CC(=O)N1CCOc2ccc(S(=O)(=O)Nc3ccc(C)cn3)cc21,15.8%,-18.0%,-17.5%,10.5%,-1.6%,9.4%
OCC1(CCc2ccccc2)CCN(Cc2ccccc2Cl)CC1,40.4%[57.1 µM],-6.2%,-0.8%,0.0%,10.8%[57.1 µM],-2.9%
Cc1ccc(-n2c(C)cc(-c3csc(N)n3)c2C)cc1,u,13.7%,-7.3%,6.1%,-7.0%,u
CCOC(=O)CN1NC2(CCCCCCC2)NC1=S,-6.2%[57.1 µM],-8.4%,-0.5%,3.9%,1.7%[57.1 µM],39.8µM*
C=CCN1c2ccccc2[C@]23C[C@@H](C(=O)OC)N(S(=O)(=O)c4cccs4)C2=NC(C(=O)OC)=C(C(=O)OC)[C@H]13,x,x,x,x,x,4.5%
COC(=O)c1ccc(NC2=CC(=O)CC(C)(C)C2)cc1,u,-22.1%,3.36µM*,2.2%,-3.9%,11.2%
CN(CC(=O)N(C)CC(=O)Nc1c(Cl)cccc1Cl)Cc1ccc(Br)s1,-1.5%,11.9%,-12.7%,4.5%,1.9%,x
CCOC(=O)c1cnc2c(Cl)cc(Cl)cc2c1NCCCN1CCOCC1,15.8µM*,-4.7%,13.4µM*,4.6%,5.4%,u
